# Experimental data as given in PubChem BioAssay (NCI).
# Compounds without any hit were thinned out: in the full panel of roughly 83,000, 20% have a hit.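 Treatment: one concentration, 48 hours, 96-well format. Scoring: percent growth, with anything below 10 considered active.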 A number with no mark means an inactive call. Active and inactive are the calls of the source.
# How the values were obtained:
# Test in all cases: NCI-60 one-dose screen, 48 h (100 = growth as untreated, 0 = no growth, -100 = all killed)
# Settings in all cases: 10 µM unless noted
# [1] = tested on: MOLT-4 leukemia
# [2] = tested on: SR leukemia
# [3] = tested on: RPMI-8226 leukemia
# [4] = tested on: OVCAR-8 ovarian
# [5] = tested on: OVCAR-5 ovarian
# [6] = tested on: OVCAR-4 ovarian
# [7] = tested on: SK-OV-3 ovarian
# [8] = tested on: IGROV1 ovarian
# [9] = tested on: OVCAR-3 ovarian
# [10] = tested on: HS 578T breast
# [11] = tested on: NCI/ADR-RES ovarian
# [12] = tested on: T-47D breast
# [13] = tested on: BT-549 breast
# [14] = tested on: MDA-MB-435 melanoma
# [15] = tested on: SW-620 colon
# [16] = tested on: MCF7 breast
# [17] = tested on: HCT-116 colon
# [18] = tested on: HCC-2998 colon
# [19] = tested on: KM12 colon
Structure (SMILES),growth [1],growth [2],growth [3],growth [4],growth [5],growth [6],growth [7],growth [8],growth [9],growth [10],growth [11],growth [12],growth [13],growth [14],growth [15],growth [16],growth [17],growth [18],growth [19]
COc1cc2c(=O)n(C3CCCCCCC3)c3c4cc[nH]c4ncc3c2cc1OC,40.6%,17.4%,50.1%,43.7%,79.3%,-9.58% (active),36.5%,48.4%,36.8%,2.28% (active),40.5%,39.5%,44.6%,57.9%,56.8%,39.1%,31.5%,96.2%,19.1%
C=CC12CCN(CC1)C(C(O)c1ccnc3ccc(OC)cc13)C2 (centres undefined),67.8%,37.1%,4.37% (active),92.3%,88.4%,76.9%,89.2%,81.4%,93.7%,90.4%,91.8%,82.5%,103%,56.5%,88.9%,66.5%,60.5%,-34.8% (active),–
O[C@H](CN1CC1)[C@@H](O)CN1CC1,32.8%,16.9%,88%,55%,103%,93.1%,49.5%,93.9%,101%,97.1%,56.3%,48%,81.9%,78.3%,64.4%,41.7%,66.3%,97%,91.5%
CCN1C(=O)C(=C/C=C/c2ccccc2)C(=O)N(CC)C1=O,6.92% (active),-6.58% (active),61%,54%,107%,111%,103%,84.5%,42.6%,91.2%,78.6%,96.3%,91.9%,29.9%,26.5%,74.5%,16.3%,112%,86.5%
COC(=O)[C@@H](NC(=O)c1cn(CCC2CCCCC2)c2ccccc12)C(C)(C)C,64.3%,61.3%,64.9%,77.7%,82%,68.7%,79.2%,62.3%,77.4%,83.9%,73.6%,61.9%,84.1%,83.3%,86.3%,75%,64.2%,86.3%,69.8%
COc1ccc2c(c1)c(-c1nc(-c3c[nH]c4ncccc34)cs1)cn2CCCCN1CCCCC1,-60.3% (active),-57.6% (active),-43.6% (active),-67.6% (active),-15.7% (active),-13.3% (active),-61.5% (active),-62.1% (active),-71.4% (active),-23.3% (active),1.16% (active),-55.5% (active),69.2%,-92.7% (active),-71.9% (active),-74.9% (active),-98.9% (active),-9.73% (active),-62.9% (active)
C/C(=C\c1ccn(-c2ccc(N)cc2)n1)[C@@H]1C[C@@H]2O[C@]2(C)CCC[C@H](C)[C@H](O)[C@@H](C)C(=O)C(C)(C)[C@@H](O)CC(=O)O1,13.3%,19%,15.6%,29.5%,32.9%,67.4%,45.1%,40.3%,2% (active),17.8%,-2.72% (active),42.7%,26.9%,-33.6% (active),38.3%,19.1%,10.4%,-0.702% (active),15%
O=C1C(N2CC2)=C(N2CC2)C(=O)C(N2CC2)=C1N1CC1,32.9%,2.9% (active),37.7%,0.671% (active),-60.6% (active),51.7%,-30.6% (active),-23.5% (active),4.7% (active),14.3%,-27.7% (active),30.5%,-34.2% (active),-74.7% (active),0.521% (active),-46.1% (active),-79.2% (active),-94.9% (active),-58.6% (active)
C[C@]12CC[C@H]3[C@@H](CC4SC(N)=NC45C/C(=N/NC(N)=O)CC[C@]35C)[C@@H]1CCC2=O (some centres undefined),13.4%,-21.8% (active),-6.28% (active),-2.26% (active),72.9%,-19.1% (active),101%,2.9% (active),-32.3% (active),36.4%,-5.32% (active),-21% (active),107%,-58.8% (active),-59.2% (active),-55.6% (active),6.35% (active),63.9%,20.5%
Nc1c(F)cc(-c2nc3cc(F)ccc3[se]2)cc1Br,91.2%,15.7%,35.1%,93.1%,8.24% (active),30.1%,39.7%,5.47% (active),40.8%,96.6%,89.8%,-9.56% (active),43%,94.2%,84.4%,2.12% (active),15.5%,-35.1% (active),38.8%
CC[C@H](C)[C@H](NC(=O)c1ccccn1)C(=O)N(C)[C@H](C[C@@H](OC(C)=O)c1nc(C(=O)N[C@@H](Cc2ccccc2)C[C@H](C)C(=O)OC)cs1)C(C)C,19.5%,4.97% (active),19.9%,22.6%,49.6%,47.8%,41.2%,28.4%,-22.5% (active),-1.12% (active),16.1%,80.7%,24.2%,-25.3% (active),25.7%,21.2%,9.41% (active),23.9%,10.2%
O=C(O)C1C(C(=O)O)C2(Cl)C(Cl)=C(Cl)C1(Cl)C2(Cl)Cl.[Hg] (centres undefined),72.6%,60.6%,84%,106%,106%,108%,120%,74.8%,39.8%,102%,102%,58%,88.1%,99.7%,86.7%,52.2%,90.4%,116%,96.7%
O=C([O][Hg][c]1ccccc1)c1ccccc1,-27.5% (active),-7.13% (active),-36.7% (active),-29% (active),-82.3% (active),-1.64% (active),64.9%,-64% (active),-94.4% (active),12.9%,37.9%,-37.8% (active),-92.7% (active),-86.6% (active),-49.6% (active),-57.7% (active),-82.5% (active),51%,87.6%
Brc1ccc2c(c1)c(-c1nc(-c3c[nH]c4ncccc34)cs1)cn2CCN1CCCCC1,42%,16.2%,51.2%,83.5%,109%,74.9%,103%,46.8%,85.1%,76.7%,75.2%,66.2%,89%,76.9%,58.4%,47.1%,51%,38.9%,66.2%
CCOP(=O)(NC[C@H]1O[C@](O)(CO)[C@@H](O)[C@@H]1O)OCC,95.9%,97.1%,101%,103%,112%,103%,87.6%,94.5%,103%,96.4%,100%,98.1%,87.1%,106%,104%,95.1%,95.6%,103%,99.3%
